The values below come from PMC4552634, “A New Set of Chemical Starting Points with Plasmodium falciparum Transmission-Blocking Potential for Antimalarial Drug Discovery” (PLoS ONE, 2015).

The campaign covered roughly 13,000 compounds. About 3,200 (25%) showed an effect of 50% or more. The list shows a part of the results.

In this test the test system is P. falciparum stage V gametocytes. On the set-up: BacTiter-Glo ATP luminescence viability of purified stage V gametocytes in 384-well plates, per cent inhibition versus DMSO. Particulars: 48 h, 5 µM; inhibitor.
The % Inhibition is the change of the read-out against control, counted positive when it falls. `CCN(C)c1cc(C(=O)N[C@@H](Cc2ccccc2)[C@H](O)CNC(C)(C)c2cccc(OC)c2)cc(N2CCCC2=O)c1` [TCMDC-134529]: the “% Inhibition” value was 28.65%.
For `O=C(NCCCN(Cc1ccc(F)cc1)c1ccccn1)C(c1cc2ccccc2o1)N1CCN(C(c2ccccc2)c2ccccc2)CC1` (stereo not drawn) [TCMDC-141022], the “% Inhibition” value was 15.04%.
`COc1cccc2c(NCc3ccccc3)nc(NCCCN3CCCCC3C)nc12` (stereo not drawn) [TCMDC-137782]: the “% Inhibition” value was determined as 79.04%.
To `CCC1(C)N=C(N)N=C(N)N1c1ccc(Cl)cc1` (stereo not drawn) [TCMDC-132039] belongs 4.957%.
To `COc1ccc(NC(=O)CCNc2cc(C)nc(NCCOc3ccccc3)n2)cc1` [TCMDC-134876] belongs 16.63%; to `CCc1ccc(NC(=O)N(CCCN2CCN(C)CC2)Cc2csc(-c3ccc(CNCc4ccccc4)cc3)n2)cc1` [TCMDC-141641], 9.107%; to `O=C(NCCN1CCC(NC(=O)c2ccc(-c3ccccn3)s2)CC1)c1ccc(Cl)c(Cl)c1` [TCMDC-141947], -22.55%.
In the case of `COc1ccc2nccc([C@@H](O)CN3CCC(NC(=O)/C=C/c4cc([N+](=O)[O-])ccc4OC)CC3)c2c1` [TCMDC-141044] it was -26.66%; in that of `CCCCCCCCc1c(C)[nH]c(C)c(Cl)c1=O` [TCMDC-137538], 68.39%.
As for `COc1ccc2nccc([C@@H](O)CN3CCC(NC(=O)C(c4cc5ccccc5s4)N4CCN(c5ccccc5OC)CC4)CC3)c2c1` (stereo partly drawn) [TCMDC-140998], the “% Inhibition” value is recorded as -1.294%.
To `COc1ccc(Cc2cnc3nc(N)nc(N)c3c2C)cc1` [TCMDC-137704] belongs 42.37%; to `CCOC(=O)c1ccc(NC(=O)Nc2ccc(-c3cccc(-c4nc5ccc(F)cc5[nH]4)c3)cc2)cc1` [TCMDC-133269], -27.05%.
In the case of `Clc1cccc(C=NNc2ccnc3ccccc23)c1` [TCMDC-142057], the “% Inhibition” value is given as -48.21%.
In the case of `COc1ccc2nccc(NN=Cc3ccncc3)c2c1` [TCMDC-142033] it was 25.13%; in that of `Cc1nc2ccc(/C=C/C(=O)NC3CCC(CCN4CCc5ccc(C#N)cc5CC4)CC3)cc2[nH]1` (stereo not drawn) [TCMDC-139675], -3.608%.
In the case of `CN(C)Cc1ccc(-c2ccc3ccnc(N)c3c2)cc1` [TCMDC-136790] it was 60.33%; in that of `COc1ccc(NC(=O)[C@H](CC(C)C)Nc2cc(C)nc(NCC3CCCCC3)n2)cc1` [TCMDC-134917], -43.94%.
With `C#CCN(Cc1cc2c(=O)[nH]c(N)nc2cc1C)c1ccc(C(=O)N[C@@H](CCC(=O)O)C(=O)O)cc1` [TCMDC-132041], the “% Inhibition” value stood at 1.845%.
In the case of `CC(C)(C)c1ccc(OC(=O)c2ccc(NC(=O)N[C@@H](Cc3ccc(O)cc3)C(=O)NC3CCN(Cc4ccc(O)cc4)C3)cc2)cc1` (stereo partly drawn) [TCMDC-135359] it was 23.01%.
For the compound `COc1cccc(CNc2ncc(-c3ccsc3)c(-c3nccs3)n2)c1` [TCMDC-125375], the “% Inhibition” value is 51.63%.
For the compound `C=CC12CCN(CC1)C(C(O)c1ccnc3ccc(OC)cc13)C2` (stereo not drawn) [TCMDC-124047], the “% Inhibition” value is reported as -22.19%.
`CC(=O)Oc1cc(C)ccc1C1CCN(CCCCNC(=O)c2ccc(NC(=O)c3ccc(Cl)cc3)cc2)CC1` [TCMDC-138630]: the “% Inhibition” value is given as -17.17%.
For `Cc1nnc2c(NC(=O)NC3CCCC3)cc3ccc(-c4cccc(CN5CCN(C)CC5)c4)cc3n12` [TCMDC-136730], the “% Inhibition” value worked out at 98.59%.
To `CN1CCN(c2ccnc3ccc(NC(=O)Cc4cccc(Cl)c4Cl)cc23)CC1` [TCMDC-139274] belongs -28.12%.
To `O=C(NCCNc1ccnc2cc(Cl)ccc12)c1ccccc1F` [TCMDC-125232] belongs -18.32%; to `COc1ccc(NC(=O)/C=C/c2ccccc2Cl)cc1OCCN1CCC(NC2CC2)CC1` [TCMDC-140756], -32.57%.
To `CCc1cn2c3c(cc(C(=O)N[C@@H](Cc4cc(F)cc(F)c4)[C@H](O)CNC4CC4)cc13)N(C)S(=O)(=O)CC2` [TCMDC-135673] belongs 30.94%; to `COc1ccc(CNCc2cccc(-c3ccc(-c4nc5c(C)cccc5[nH]4)cc3)c2)cc1` [TCMDC-132726], -14.09%; to `O=C(NCc1ccc(F)cc1)Nc1ccc(-c2cccc(-c3nc4ccc(F)cc4[nH]3)c2)cc1` [TCMDC-133304], -35.38%.
Consider `Clc1ccc2c(N3CCCNCC3)ccnc2c1` [TCMDC-124813], for which the “% Inhibition” value was -27.2%.
To `Cc1nc(N)nc(N)c1OCc1cccc2c1ccc1ccccc12` [TCMDC-131344] belongs 22.54%.
To `Cc1cccn2c(=O)c3cc(C(=O)NC4CCCCC4)c(=N)n(CCCn4ccnc4)c3nc12` [TCMDC-125136] belongs 14.71%; to `CCOC(=O)c1ccc(NC(=O)N[C@@H](Cc2ccccc2)C(=O)NC2CCN(Cc3ccc(O)cc3)C2)cc1` (stereo partly drawn) [TCMDC-140502], -28.76%.
In the case of `COc1cc(C(C)C)ccc1N1CCN(CCCCNC(=O)c2ccc(NC(=O)c3ccc(Cl)cc3)cc2)CC1` [TCMDC-138518], the “% Inhibition” value is on record as -18.1%.
In the case of `CCCCNCc1ccc(-c2nc(CN(Cc3ccc(Cl)c(Cl)c3)C(=O)CN(C)C)cs2)cc1` [TCMDC-141703] it was 68.39%; in that of `CC(C)NC(=O)Cn1cc(C2CCN(CC3CCN(C(=O)/C=C/c4ccc(Cl)c(Cl)c4)CC3)CC2)c2ccccc21` [TCMDC-134172], -9.49%; in that of `CC(C)C[C@H](NC(=O)c1cc2ccccc2s1)C(=O)N[C@H]1CCN(Cc2ccc(I)c(OC3CCN(C)C3)c2)C1` (stereo partly drawn) [TCMDC-140288], 64.78%.
To `CC(=O)Nc1nc(C)c(-c2csc(Nc3ccc(Cl)cc3)n2)s1` [TCMDC-123995] belongs -35.56%.
On to `O=C(CNCC1CCCCC1)Nc1cc(C(F)(F)F)ccc1Cl` [TCMDC-124505], for which the “% Inhibition” value turned out to be 6.087%.
To `CCCCCN1C(=O)C(c2ccccc2)(c2ccccc2)N=C1N` [TCMDC-136877] belongs -32.2%.
To `COc1ccc2nccc([C@@H](O)CN3CCC(NCC(=O)Nc4cc(F)cc(F)c4)CC3)c2n1` [TCMDC-140675] belongs -19.08%; to `O=S(=O)(c1c(Cl)cc(Cl)cc1Cl)N1CCCCC(c2ccc(F)c(F)c2)=N1` [TCMDC-135420], -45.8%; to `O=c1cc(NCCC(CNCc2cc3ccccc3o2)NCc2cc(Br)cc(Br)c2)[nH]c2ccccc12` (stereo not drawn) [TCMDC-140345], 70.19%.
With `COc1ccc(N2CCc3c(-c4cccc5cnccc45)cc(C)nc32)c(C)c1` [TCMDC-136362], the “% Inhibition” value is reported as -0.3846%.
To `CN(C)Cc1ccc(-c2ccc(NC(=O)c3ccc4c(=O)n(Cc5ccoc5)cnc4c3)cc2)cc1` [TCMDC-132368] belongs 79.58%; to `Cc1ccc(Oc2ccc(NC(=O)CNc3ccccc3N3CCCC3=O)cc2)cc1` [TCMDC-125245], -23.96%; to `COc1cc(NC(=O)N2CCOC(CCN3CCC4(CCc5ccccc54)CC3)(c3ccc(Cl)c(Cl)c3)C2)cc(OC)c1` (stereo not drawn) [TCMDC-135338], -0.7672%.
To `CCCc1cc(NC2CCN(C)CC2)nc(Nc2cccc(OC)c2)n1` [TCMDC-134001] belongs 21.8%; to `Cc1nn(-c2ccccc2)c2c1C(c1ccc(C(C)C)cc1)N1C(=N2)N(Cc2ccccc2)c2ccccc21` (stereo not drawn) [TCMDC-123903], -90.94%.
In the case of `C=C(C)Cn1cc(C2CCN(CCN3CCC(CNC(=O)c4ccc(-c5ccc(C#N)cc5)cc4)CC3)CC2)c2ccccc21` [TCMDC-138854] it was 103.5%.
In the case of `CCCCCC(C)C(C)c1cc(O)c2c(c1)OC(C)(C)CC2(O)c1ccccn1` (stereo not drawn) [TCMDC-131713], the “% Inhibition” value was -6.865%.
`c1cncc(CCNCc2ccc(-c3ccc(CNC4Cc5ccccc5C4)cc3)cc2)c1` [TCMDC-141458]: the “% Inhibition” value was 22.23%.
`CN(C)CCNCc1nc(-c2ccc3c(Nc4ccc(Cl)cc4F)ccnc3c2)cs1` [TCMDC-138455]: the “% Inhibition” value was 16.78%.
In the case of `O=C(/C=C/c1ccccc1Cl)Nc1ccc(Br)c(OCCN2CCC(O)(c3ccccc3)CC2)c1` [TCMDC-140960] it was 2.038%.
Consider `Cn1cnc(CCNC(=O)c2cccc(-c3csc(-c4nc5ccccc5[nH]4)c3)c2)c1` [TCMDC-132501], for which the “% Inhibition” value is on record as 74.26%.
To `CCN(CC)/C(=N/C(=N)Nc1ccc(Br)cc1)NCCCCCCN/C(=N\C(=N)Nc1ccc(Br)cc1)N(CC)CC` [TCMDC-131814] belongs 118.9%; to `COc1ccc(CNC2CCN(C)CC2)cc1-c1ccc(S(=O)(=O)NCCc2ccccn2)c(C)c1` [TCMDC-132271], 72.47%.
With `CCN(CC)CCN(Cc1ccc(-c2ccc(C(F)(F)F)cc2)cc1)C(=O)Cn1c(CCc2cccc(F)c2F)cc(=O)cc1-c1ccccc1` [TCMDC-141688], the “% Inhibition” value was 100.1%.
To `Cc1cc(NCCC(=O)Nc2ccccc2)nc(NCCOc2ccccc2)n1` [TCMDC-134878] belongs 88.65%; to `CCC(C)C(COC(=O)c1cc(OC)c(OC)c(OC)c1)N(C)CCN(C)C(COC(=O)c1cc(OC)c(OC)c(OC)c1)C(C)CC` (stereo not drawn) [TCMDC-131453], 2.796%; to `CCCC[C@H](NC(=O)O[C@H](COc1ccc(OCc2ccccc2)cc1)C(C)(C)C)C(=O)C(=O)Nc1ccn[nH]1` [TCMDC-138665], 67.01%.
On to `N#Cc1ccc(CN2CCC(Oc3ccc(NC(=O)c4cccs4)cc3)CC2)cc1` [TCMDC-133953], for which the “% Inhibition” value came out at 32.19%.
In the case of `O=C(/C=C/c1cccc(Cl)c1)Nc1ccc2nc(CN3CCCC3)ccc2c1` [TCMDC-135628] it was -49.28%; in that of `Cc1nc2nc(N)nc(N)c2c(C)c1Cc1cccc(F)c1` [TCMDC-137652], -9.941%.
In the case of `O=C(Nc1ccc(CCN2CCC(c3nc(COCC(F)(F)F)c(-c4ccccc4)o3)CC2)cc1)c1ccc(F)cc1` [TCMDC-131904] it was -33.25%; in that of `CC(CNC(=N)c1cccc(C(=N)NCC(C)Oc2cccc(C3CCCCC3)c2)n1)Oc1cccc(C2CCCCC2)c1.Cl` (stereo not drawn) [TCMDC-137455], 116.2%.
Turning to `CCc1ccc(-c2nc3cc(NC(=O)c4ccc([N+](=O)[O-])o4)ccc3o2)cc1` [TCMDC-123924], the “% Inhibition” value came out at 1.176%.
Regarding `O=C(Nc1ccc(-c2cccc(-c3nc4ccccc4[nH]3)c2)cc1)Nc1ccc(F)c(F)c1F` [TCMDC-133237], the “% Inhibition” value is 3.705%.
To `CCCOc1cc2c(cc1OCCC)C(C=Cc1ccc(Cl)cc1Cl)=NC(C)C2.Cl` (stereo not drawn) [TCMDC-137448] belongs 86.79%.
